From PubChem BioAssay
An excerpt weighted towards active compounds, which were near 1.5% of everything screened.
NOD2-RIPK2 inh = NOD2-RIPK2 binding disruptors in cells, primary screen, fluorescence, CHO cells, BLA complementation; inhibition, % at 4.98 µM; AID 624267, 2012; hit rate 0.38% among 360,000; CCF4 ratio; in the data active = inhibition above about 21%;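 note: 0% = vehicle only and 100% = reference blocker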
TLR4-MyD88 BLA = inhibitors of TLR4-MyD88 association in cells, primary screen, cell-based, HeLa CL3-4, BLA complementation, FRET ratio. HeLa CL3-4 TLR4/MyD88 BLA complementation. inhibition, % at 8.4 µM. hit rate 0.18% among 200,000; in the data active = inhibition above about 25%;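 note: 0% = vehicle and 100% = reference inhibitor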
NTR1 ag = agonists of human NTR1, primary screen, imaging, U2OS cells, beta-arrestin-GFP, high content. Neurotensin receptor type 1 (Homo sapiens), P30989. NTR1-U2OS beta-arrestin-GFP spot imaging, agonist mode. activation, % at 20 µM. hit rate 0.17% among 330,000;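 active = activation at or above 40% of the spot to cytoplasm intensity ratio, with at least 20 cells analyzed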;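 note: 0% = DMSO without peptide and 100% = 100 nM NTR1 peptide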
TLR9-MyD88 inh = inhibitors of TLR9-MyD88 association in cells, primary screen, cell-based, CHO, BLA complementation, fluorescence | Toll-like receptor 9 (Homo sapiens) + Myeloid differentiation primary response protein … | CCF4 FRET ratio | inhibition, % at 4.98 µM | hit rate 0.21% among 340,000;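 active = inhibition above the mean over all tested compounds plus 3 SD, cut at about 21% in these data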;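 note: 0% = DMSO only wells and 100% = clavulanate BLA inhibitor control wells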
ABHD5-PLIN5 inh = ABHD5-PLIN5 interaction inhibitors, primary screen, cell lysate, split luciferase complementation, luminescence | Split G. princeps luciferase complementation, 4 h | inhibition, % at 4 µM | hit rate 0.78% among 360,000;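 active = inhibition above the mean inhibition across every tested compound plus 3 SD, cut at about 22% in these data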;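 note: 0% = DMSO only wells and the 100% control is not disclosed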
B2AR ag = beta2AR agonists driving receptor internalization, primary screen, cell-based, FAP fluorogen, flow cytometry; Beta-2 adrenergic receptor (Homo sapiens), P07550; Am2.2-beta2AR cells; response, % (no concentration beside the values); hit rate 0.43% among 340,000;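 active = response above a set limit, near 3 SD of response in nonfluorescent compounds, cut at about 42% in these data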
Target sequence (P07550 whole entry, looked up): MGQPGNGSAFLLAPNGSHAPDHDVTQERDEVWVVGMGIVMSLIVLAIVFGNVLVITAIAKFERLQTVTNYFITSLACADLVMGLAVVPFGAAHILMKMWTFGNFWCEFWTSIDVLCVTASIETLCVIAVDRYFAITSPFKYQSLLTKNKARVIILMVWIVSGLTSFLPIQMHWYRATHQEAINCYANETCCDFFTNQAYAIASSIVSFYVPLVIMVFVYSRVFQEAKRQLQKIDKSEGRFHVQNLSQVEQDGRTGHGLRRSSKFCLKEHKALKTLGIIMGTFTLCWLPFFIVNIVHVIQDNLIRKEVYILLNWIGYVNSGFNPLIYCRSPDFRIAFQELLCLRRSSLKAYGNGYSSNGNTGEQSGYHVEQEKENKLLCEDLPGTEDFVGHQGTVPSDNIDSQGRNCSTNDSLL
* hit, by the source's call; x = not tested or not shown.

SMILES	NOD2-RIPK2 inh	TLR4-MyD88 BLA	NTR1 ag	TLR9-MyD88 inh	ABHD5-PLIN5 inh	B2AR ag
Cc1ccc2nc(-c3ccc(C#N)cc3)c(Cc3ccccc3)n2c1	-1.7	x	x	x	0.8	x
CCOC(=O)c1cc([N+](=O)[O-])c([N+](=O)[O-])cc1NC(C)=O	13.2	4.5	x	19.8	11.6	73.7*
COc1cc(C)ccc1S(=O)(=O)NC(=O)Cn1nnc(COc2ccc3c(c2)CCCC3)c1C	1.3	x	x	x	0.5	x
Cc1ccc(-c2nc(=S)c3c(n2Cc2ccco2)CC(C)(C)OC3)cc1	4.4	-7.8	3.9	1.1	54.7*	13.5
COc1nc(-c2ccccc2)cc(C(F)(F)F)n1	-5.8	0.9	-0.4	2.3	-3.4	-5.0
COc1ccc(C(=O)Nc2ccc(C(=O)Nc3cccnc3)cc2)cc1	-5.0	x	0.8	1.7	-5.3	53.6*
CCCCOC(=O)c1ccc(Nc2ncnc3nc[nH]c23)cc1	-7.8	6.4	0.8	2.9	6.2	-1.3
O=C1c2ccccc2-c2onc3ccc(NCc4ccco4)c1c23	-1.2	-2.1	0.1	-3.2	22.4*	-153.3
CCN(CC)c1ccc(C(=O)NNC(=O)CCNC(=O)c2ccccc2)cc1	-11.7	x	3.8	0.2	-11.8	1.1
CC(=O)/C(=N\Nc1ccccc1)Sc1cccc2cccnc12	7.8	-12.1	5.7	1.6	0.2	-7.6
CCOC(=O)N(C)c1c(CC)nc2c(OCc3ccccc3OC)cccn12	-6.7	x	x	x	-1.4	x
CCOc1cc(C=O)c(Br)cc1OC1CCCC1	-8.1	-17.9	1.6	-5.8	-5.0	44.5*
CC(C)N(C(=O)[C@H]1C[C@H](CC(=O)NCc2cccc(C(F)(F)F)c2)C(=O)N2CCc3c([nH]c4cc(-c5ccco5)ccc34)[C@]12C)C(C)C	-7.2	x	3.9	-1.1	22.2*	-5.3
O=C1C(Cl)=C(Nc2ccc(O)cc2)C(=O)c2ccccc21	-4.1	x	-2.5	-1.8	1.1	73.2*
Oc1cc(-c2ccc(N3CCCCC3)nc2)cc2cccnc12	22.3*	x	8.0	15.5	1.5	9.9
O=C(CCCCCn1c(=O)[nH]c2ccsc2c1=O)NCc1cccs1	2.9	13.9	-0.9	3.1	-3.6	3.7
Cc1ccccc1N=Nc1ccc(O)c2ncccc12	-10.8	-1.3	x	-0.9	6.3	10.9
CCOc1ccc(/C=C2\SC(=S)N(N3C(=O)C4CC4C3=O)C2=O)cc1 (centres undefined)	4.2	3.0	-0.2	-5.7	-3.7	84.0*
COCCOC(=O)/C(=C/c1ccc(OC(=O)c2ccccc2)cc1)C(C)=O	-5.2	-8.0	-0.8	-3.2	6.9	42.7*
COc1ccc2[nH]c(=O)c(CN(C3CCCCC3)C(c3nnnn3Cc3ccco3)C(C)C)cc2c1 (centres undefined)	-4.6	-0.1	1.8	-5.9	46.2*	-0.9
COc1cccc(NC(=S)NC(=O)/C=C/c2ccc(F)cc2)c1	4.2	x	0.5	1.2	-6.2	5.3
Cc1nc(SCC(=O)c2ccccc2)c(C#N)c(-c2ccco2)c1C(=O)NCc1ccco1	8.5	12.2	1.6	0.6	37.5*	19.3
